Consider 28 compounds from PubChem BioAssay (Tox21).

Unmarked numbers belong to inactive results. Records with an inconclusive call do not appear. Active and inactive are the calls of the source. Calls come from the whole dose curve; as a rule, active = well fitted curve in the direction sought with a large enough effect in the repeat runs; inconclusive = weak or mixed curves; inactive = no such curve, though single readings can be large; an effect the other way counts as inactive or inconclusive.

The nature of test [1]: qHTS RealTime-Glo MT Cell Viability Assay in HEK293 cells - 40 hour (AID 1224874). Note: nearly all actives have a fitted effect of over 50% in size. Note: potency is the fitted concentration of half-maximal effect. The settings on record: RealTime-Glo luminescence; max response: hits give low values. In a few lines:
(§1)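 600 HEK293 cells per well, dispensed already mixed with RealTime-Glo MT reagents. Compound dosing came 5 h later. The same wells were read for luminescence at 0, 8, 16, 24, 32 and 40 h of exposure at 37 C.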
Background: In qHTS, concentration-response curves come from the screen itself.

Test [2] in a line: A CellTox Green Cytotoxicity Assay to monitor cytotoxicity in HepG2 cells - 16 hour (AID 1224876). Note: nearly all actives have a fitted effect of over 45% in size. Note: potency is the fitted concentration of half-maximal effect. A digest of the protocol:
(§2)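 First, HepG2 cells (600/well) mixed with reagent were plated; second, after 5 h at 37 C they received compounds via pintool; third, fluorescence was measured at 0 h through 40 h at 8 h intervals.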

Test [3] is described as follows: qHTS RealTime-Glo MT Cell Viability Assay in HepG2 cells - 32 hour (AID 1224877). Note: nearly all actives have a fitted effect of over 55% in size. Note: potency is the fitted concentration of half-maximal effect. In a few lines:
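Cells + NanoLuc/prosubstrate dispensed (600 cells/well) → 5 h at 37 C/5% CO2 → compounds in DMSO transferred → 40 h incubation at 37 C, luminescence read at 0, 8, 16, 24, 32, 40 h.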

Test [4] in a line: A CellTox Green Cytotoxicity Assay to monitor cytotoxicity in HepG2 cells - 24 hour (AID 1224878). Note: nearly all actives have a fitted effect of over 45% in size. Note: potency is the fitted concentration of half-maximal effect. A digest of the protocol: as §2
Test [5] can be described thus: A CellTox Green Cytotoxicity Assay to monitor cytotoxicity in HepG2 cells - 40 hour (AID 1224879). Note: nearly all actives have a fitted effect of over 40% in size. Note: potency is the fitted concentration of half-maximal effect. A digest of the protocol:
as §2

Test [6] is described as follows: qHTS RealTime-Glo MT Cell Viability Assay in HEK293 cells - 0 hour (AID 1224880). Note: top concentration of the series differs between compounds; nearly all actives have a fitted effect of over 45% in size. In a few lines: as §1
Test [7] can be described thus: A CellTox Green Cytotoxicity Assay to monitor cytotoxicity in HEK293 cells - 32 hour (AID 1224881). Note: nearly all actives have a fitted effect of over 40% in size. Note: potency is the fitted concentration of half-maximal effect. A digest of the protocol:
(§3)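 Dead-cell fluorescence measured kinetically: asymmetric cyanine dye, HEK293, 600 cells/well, 5 h settle, 23 nL cpd/DMSO, 37 C, reads 0–40 h every 8 h.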

Test [8] is described as follows: A CellTox Green Cytotoxicity Assay to monitor cytotoxicity in HepG2 cells - 0 hour (AID 1224882). Note: nearly all actives have a fitted effect of over 35% in size. A digest of the protocol:
as §2

A short description of test [9]: A CellTox Green Cytotoxicity Assay to monitor cytotoxicity in HepG2 cells - 32 hour (AID 1224883). Note: nearly all actives have a fitted effect of over 50% in size. Note: potency is the fitted concentration of half-maximal effect. A digest of the protocol: as §2
Test [10] can be described thus: A CellTox Green Cytotoxicity Assay to monitor cytotoxicity in HEK293 cells - 24 hour (AID 1224875). For activity change: series mostly up to about 77 µM. Note: nearly all actives have a fitted effect of over 45% in size. Note: potency is the fitted concentration of half-maximal effect. In a few lines:
as §3
% is set by controls: 0 for no effect and ±100 for the full control effect.

As to `Nc1ccc2c(S(=O)(=O)O)cccc2c1S(=O)(=O)O`, in [1], the max response is 5.38%. Besides, the Potency entry in test [2], in [3], in [4], in [5], in test [6] and in test [7] was “inactive” in each case. The Potency result in test [8] and in test [9] was “inactive” in each case.

In the case of `CCCCNc1ccc(NCCCC)c2c1C(=O)c1ccccc1C2=O`, in test [1], the max response is -1.48%. Besides, the cytotoxicity increase was -0.637% [at 15.8 µM] in [2], -3.23% [at 15.8 µM] in test [5], -0.0716% [at 15.8 µM] in test [7] and -3.73% [at 15.8 µM] in [9]. For the same compound, the activity change, negative = cytotoxic in test [3] is -3.72% [at 15.8 µM]. The cytotoxicity in test [4] is -4.17% [at 15.8 µM]; in test [8], 3.56% [at 15.8 µM]. In addition, the activity change, negative = cytotoxicity in test [6] was -4.14% [at 15.8 µM].

`CSc1nnc(C(C)(C)C)c(=O)[nH]1`: in [1], the max response was 1.65%. The Potency entry in [2], in [3], in [5], in [6], in [7] and in test [9] was “inactive” each time.

Take `CCC(C)(C)c1ccc(CC(C)CN2C[C@@H](C)O[C@@H](C)C2)cc1` (some centres undefined): the max response in test [1] was -25.5%. Also, the Potency entry in test [3], in [6] and in test [8] was “inactive” each time. The Potency in test [4] is 21.3 µM (active); in [5], 23.9 µM (active); in test [7], 23.9 µM (active); in test [9], 21.3 µM (active).

In the case of `NCc1ccco1`, the max response in test [1] was 18.6%. The Potency entry in test [2], in [3], in test [5], in test [6], in test [7] and in [9] was “inactive” in each case.

For the compound `CCN(CC)c1ccc(N=Nc2ccccc2)cc1`, in test [1], the Potency is 54.9 µM (active). The Potency result in test [2], in [3], in test [4], in test [5], in test [8] and in test [9] was “inactive” in each case.

In the case of `CCOC(=O)OC(=O)OCC`, in test [1], the max response was 18.5%. In addition, the Potency entry in [2], in [3], in test [4], in test [5], in test [7] and in test [9] was “inactive” each time.

Regarding `N#Cc1nc(Cl)c(Cl)c(Cl)c1Cl`, the Potency in test [1] was 2.19 µM (active); in test [2], 49 µM (active); in test [3] it was 19.5 µM (active); in test [4], 49 µM (active); in test [5] it was 24.5 µM (active); in test [9], 27.5 µM (active). The Potency entry in [6] and in test [8] was “inactive” in each case.

In the case of `C=CC(=O)OCC(Br)CBr` (centres undefined), the Potency result in test [10], in [2], in test [3], in test [4], in [5] and in test [7] was “inactive” each time. Moreover, the Potency result in test [9] was “inactive”.

Take `O=C(CCN1CCC(c2ccccc2)C1)c1ccc2c(c1)OCCO2` (centres undefined): the Potency result in test [2], in test [6] and in test [8] was “inactive” each time. Moreover, the Potency in [5] and in test [9] was 26.8 µM (active) in each case.

Consider `CSc1ccc(O)cc1C`, for which the Potency entry in test [10], in [2], in [3], in [4], in [5] and in [6] was “inactive” throughout. Moreover, the Potency entry in test [7], in test [8] and in [9] was “inactive” in each case.

As for `CCOC(=O)C1=NN(c2ccc(Cl)cc2Cl)C(C)(C(=O)OCC)C1` (centres undefined), the Potency entry in test [10], in test [2], in test [3], in test [4], in test [5] and in [6] was “inactive” each time. Further, the Potency entry in test [7] and in [9] was “inactive” each time.

With `CC(C)(C)C1=CC(=O)C(C(C)(C)C)=CC1=O`, the Potency result in [10], in [2], in test [3], in test [4], in test [5] and in [6] was “inactive” throughout. Also, the Potency entry in test [7] and in test [9] was “inactive” throughout.

With `O=C(N[C@H](CO)[C@H](O)c1ccc([N+](=O)[O-])cc1)C(Cl)Cl`, the Potency entry in test [10], in [2], in test [3], in [5], in test [8] and in [9] was “inactive” throughout.

With `O=C1Cc2ccccc2C1`, the Potency result in test [6] is “inactive”.

For the compound `O=C1CCC(=O)N1`, the Potency result in [2], in test [3], in test [4], in [5], in test [8] and in test [9] was “inactive” each time.

`CC(C)c1ccc2sc3ccccc3c(=O)c2c1`: the Potency entry in test [2], in [3], in test [4], in [6], in [8] and in [9] was “inactive” each time. The Potency in test [5] was 19.5 µM (active).

Consider `CS(=O)(=O)c1ccc([C@@H](CC2CCCC2)C(=O)Nc2cnccn2)cc1Cl`, for which the Potency result in test [6] is “inactive”.

With `C1=CCCC1`, the Potency result in test [2], in [3], in test [4], in test [5], in test [8] and in test [9] was “inactive” in each case.

In the case of `O=C(Cl)c1ccc(Cl)cc1Cl`, the Potency in test [5] and in test [9] was 54.9 µM (active) each time. For the same compound, the Potency result in [6] is “inactive”.

For `Nc1ccc(Oc2cccc(Oc3ccc(N)cc3)c2)cc1`, the Potency result in test [10], in test [2], in [3], in [5], in test [7] and in test [8] was “inactive” throughout. Besides, the Potency entry in [9] is “inactive”.

For `C=C1CC[C@H]2O[C@]2(C)CC[C@@H]2[C@@H]1CC2(C)C`, the Potency entry in [10], in [2], in test [3], in test [4], in [5] and in test [6] was “inactive” in each case. Further, the Potency result in [7] and in test [9] was “inactive” throughout.

In the case of `COc1ccc(OC)c(N=Nc2c(O)ccc3ccccc23)c1`, the Potency entry in test [10], in test [2], in test [3], in [4] and in [6] was “inactive” each time.

With `CCCCCc1ccc(O)cc1`, the Potency in test [2] was 49 µM (active); in test [4] it was 49 µM (active); in test [5] it was 43.6 µM (active); in test [9], 49 µM (active). Also, the Potency entry in [3] and in test [6] was “inactive” in each case.

On to `O=C1OC(O)C(C(Cl)Cl)=C1Cl` (centres undefined), for which the Potency entry in [10], in test [2], in test [6] and in [8] was “inactive” each time. Moreover, the figures for the Potency in [5] and in test [9] were 35.7 µM (active) and 45 µM (active), respectively.

For the compound `O=C1OC2(c3ccccc31)c1ccc(O)c(Br)c1Oc1c2ccc(O)c1Br`, the Potency in test [10] is 6.92 µM (active). Besides, the Potency entry in [3] is “inactive”.

Turning to `CCCCCCCCCCCCN1CCCC1=O`, the Potency result in test [6] and in test [8] was “inactive” throughout.

`C=C1C(CCl)(CCl)C2(Cl)C(Cl)C(Cl)C1(Cl)C2(Cl)Cl` (centres undefined): the Potency result in test [2], in [6] and in [8] was “inactive” in each case. In test [7], the Potency was 48.4 µM (active).
